The results in this text go back to ChEMBL document CHEMBL4513216, “Probing the Open Global Health Chemical Diversity Library for Multistage-Active Starting Points for Next-Generation Antimalarials” (ACS Infect Dis, 2020).

The whole screen tested about 68,000 compounds, of which about 2,700 (4%) showed an effect of 50% or more. For the sample, strong results were picked, then their nearest neighbours and some compounds at random.

This assay deals with Plasmodium berghei. Briefly: Screen against P. berghei liver stage (PbLuc), transformed with Luciferase, at 2uM. The assay is classed as functional, HepG2. Particulars: tested at 2 uM.
As for `Cn1ncc2c1CCCC2NCc1cccc(C(F)(F)F)c1` (stereo not drawn), the INHIBITION is reported as 13.24%.

Consider `CCn1nc(C)cc1S(=O)(=O)N1CCC2(CCCN(C(C)C)C2=O)C1` (stereo not drawn), for which the INHIBITION is recorded as 55.36%.

As to `Cc1cnn(CCNCc2ccc(OCc3ccncc3)cc2)c1`, the INHIBITION is listed as 40.88%.

In the case of `CC(C)c1ccc(CS(=O)(=O)Cc2nc(N)nc(N(C)C)n2)cc1`, the INHIBITION amounted to 64.9%.

`c1coc(-c2nnc(CN3CCCC(CN4CCCCCC4)C3)o2)c1` (stereo not drawn): the INHIBITION is -22.43%.

Take `Cc1nc(C(=O)N2CCCC(n3cncn3)C2)cs1` (stereo not drawn): the INHIBITION is on record as -81.94%.

For the molecule `O=C1N(CCCc2ccccc2)CCCC12CCN(C(CO)CO)C2` (stereo not drawn), the INHIBITION was 7.13%.

Take `CCc1nnc2n1CCN(C(=O)c1cc(C)n(-c3ccccc3)c1C)C2`: the INHIBITION is -68.26%.

For `Cc1cc(-c2ccc(C(C)N3CCOCC3)cc2)cnc1N` (stereo not drawn), the INHIBITION stood at -38.09%.

For `Cc1cc(C)c(CNC(=O)C(C)Oc2ccccc2C#N)c(=O)[nH]1` (stereo not drawn), the INHIBITION is on record as 35.43%.

For the molecule `Cc1c(C(C)NC2CCOCC2)cnn1-c1ccc(F)cc1F` (stereo not drawn), the INHIBITION turned out to be 69.67%.

In the case of `Cc1cccc(-c2ncc(CNC(C)Cc3ccncc3)cn2)c1` (stereo not drawn), the INHIBITION was 24.23%.

As for `CC(C)(C)C(=O)NCCC(=O)NS(=O)(=O)c1ccc2c(c1)OCCO2`, the INHIBITION is 73.37%.

Take `Cc1n[nH]c(C)c1CCC(=O)NCC1CCOc2ccccc2C1` (stereo not drawn): the INHIBITION was 49.02%.

For `CN(C)C(=O)CN1C[C@H]2CC[C@@H](C1)N(Cc1c(F)cccc1Cl)C2`, the INHIBITION amounted to 41.05%.

With `COC(=O)[C@H]1CN(C(=O)NC(C)C)CCN1C(=O)C1CCCCC1`, the INHIBITION is on record as 16.67%.

Consider `CCN(CC(=O)NCc1nc(C2CC2)no1)Cc1ccc(Cl)cc1`, for which the INHIBITION is listed as -37.68%.

As to `COc1ccc(C(=O)N(Cc2cnn(C)c2)C(C)C)cc1OC(F)F`, the INHIBITION is on record as 60.09%.

With `COC1COC2(CCN(Cc3ccc4ccccc4n3)CC2)C1` (stereo not drawn), the INHIBITION is -0.18%.

Take `CC(C)c1csc(NC(=O)NC2CCCN(c3cnn(C)c3)C2)n1` (stereo not drawn): the INHIBITION is reported as -20.08%.

In the case of `O=C1NCCCCC1Sc1nnc(N2CCCC2)n1C1CC1` (stereo not drawn), the INHIBITION is recorded as -20.55%.

Regarding `NC(=O)CN1CC2(CCC1=O)CCN(Cc1ccc(Cl)c(F)c1)CC2`, the INHIBITION is given as 23.63%.

With `c1cnn(CC2CN(Cc3csc(C4CCCCC4)n3)CCO2)c1` (stereo not drawn), the INHIBITION is listed as -43.79%.

Consider `O=C(NCCO)c1coc(Cn2cnc3ccccc32)n1`, for which the INHIBITION was 5.82%.

`Cc1nc(CN(C)C2CCN(Cc3nc4ccccc4n3C)C2)no1` (stereo not drawn): the INHIBITION was -2.87%.

Regarding `O=C(NCCc1ccco1)Nc1cc(C(F)(F)F)c[nH]c1=O`, the INHIBITION was -6.16%.

Consider `CCS(=O)(=O)c1ccc2oc([C@H]3CCN(CC4CCCCC4)C3)nc2c1`, for which the INHIBITION was 44.13%.

Turning to `Cc1ccccc1-c1ncc(CNCc2csc(C(C)C)n2)s1`, the INHIBITION is -17.01%.

For the molecule `COC(=O)C(C)(C)NC(=O)C1CC(=O)N(CC(F)(F)F)C1` (stereo not drawn), the INHIBITION was 54.62%.

With `CCOCC(=O)NCc1cc(C2CC2)n(C2CCCC2)n1`, the INHIBITION is given as 6.9%.

For the molecule `Cc1nc2c(c(N3CCC4(CCCNC4=O)C3)n1)CCC2` (stereo not drawn), the INHIBITION was found to be 27.85%.

Regarding `O=C1NC2(CCN(Cc3ccccc3Cl)CC2)CC1c1ccccc1` (stereo not drawn), the INHIBITION came out at 5.92%.

For `Cc1ccc(NC(=O)NCCCn2nc3ccccn3c2=O)cc1`, the INHIBITION was determined as -17.83%.

Turning to `Cc1ccc2c(c1)C(=O)NCC1(CCN(Cc3ccccc3)CC1)O2`, the INHIBITION was 34.9%.

For the molecule `CC(=O)c1ccc(F)cc1-c1cc(NCCO)nc2[nH]ccc12`, the INHIBITION is recorded as 6.85%.

With `Cc1cc(C(F)(F)F)nn1CCCNC(=O)C1CCN(S(C)(=O)=O)CC1`, the INHIBITION is reported as 40.25%.

Take `COc1ccc(Cl)cc1CC(=O)NS(=O)(=O)c1ccc(C(N)=O)cc1`: the INHIBITION was determined as 58.96%.

With `COC(=O)c1ccc(N(C)C2CCC2)nn1`, the INHIBITION amounted to 24.36%.

Take `CN(C)C(=O)CN1CCOCC2(CCN(CC3CCOCC3)CC2)C1`: the INHIBITION is 12.68%.

For `CCCn1nc2c(cc1=O)CN(CCN1CCCC1=O)CC2`, the INHIBITION is reported as -33.39%.

As for `COc1ncc(CN(C)C(C)c2cccnc2)cn1` (stereo not drawn), the INHIBITION was 40.8%.

Regarding `CC(C)NS(=O)(=O)c1cc(C(=O)O)cc(-c2ccc(CN(C)C)cc2)c1`, the INHIBITION stood at 15.42%.

Regarding `Cc1cccc(N(CCC(N)=O)CC(=O)Nc2cc(Cl)ccc2Cl)c1`, the INHIBITION is given as -10.14%.

As to `CC(C)O[C@@H]1CC[C@H]2[C@H]1OCCN2C(=O)c1nn(C)c2ccccc12`, the INHIBITION is reported as -13.37%.

On to `O=C(NCCOCCO)c1cccnc1Oc1ccc(Cl)cc1`, for which the INHIBITION was 21.75%.

In the case of `COc1c(CNC2CCN(C(C)(C)C)CC2)c(C(C)C)nn1C`, the INHIBITION is 51.19%.

`Cc1cc(N2CCCCC2)c(C#N)c(C)n1`: the INHIBITION is recorded as 54.44%.

Turning to `CC(C)CN1C(=O)CO[C@@H]2CNC[C@H]21`, the INHIBITION was 70.31%.

Regarding `NC(=O)N1CCCC1COC(=O)c1cc(F)ccc1F` (stereo not drawn), the INHIBITION worked out at 61.91%.

With `CC(=O)N1CCC(C(=O)NCCN2CCC(C)CC2)CC1`, the INHIBITION is reported as 44.99%.

For `O=C(Nc1ncn(CC(=O)N2CCCCCC2)n1)C1CCCC1`, the INHIBITION is listed as 35.23%.

On to `Cc1cc2nc(CO[C@H]3CN(C4CCC4)C[C@H]3F)[nH]c2cc1C`, for which the INHIBITION was found to be 46.17%.

For the molecule `COCC(=O)N1CCC2(CCN(Cc3ccc(C)cc3)CC2)CC1`, the INHIBITION is -4.2%.
